Source: PubChem BioAssay AID720517 (National Center for Advancing Translational Sciences (NCATS), 2013)
Results filed as inconclusive are left out. A call without a number means that no potency is given here. The source made the active and inactive calls. The call rests on the fitted dose curve; in most records, active means well fitted activation curve with a large enough effect; inconclusive means small, poorly fitted or top-dose-only effect; inactive means flat fitted curve, though single readings scatter.

Test: qHTS for Inhibitors of Cell Surface uPA Generation: FP59 Counterscreen for Cherry-picked Compounds
Settings: FP59 anthrax toxin cytotoxicity counterscreen, cells; series mostly up to 115 µM
Potency means the concentration at half of the fitted maximal effect.

SMILES | Potency
CCn1c(CNc2ccc(F)cc2)nnc1SCC(=O)Nc1ccccc1OC | inactive
COc1ccc(C(CNC(=O)C(C)Oc2ccc(Br)cc2)N2CCCC2)cc1 (stereo not given) | inactive
O=C(NNC(=O)c1ncc(Cl)c(Cl)c1Cl)c1ccc(F)cc1 | inactive
COc1cc(CNCCc2ccccc2)cc(Br)c1OCC(=O)Nc1ccccc1C | inactive
Cc1nn2c(=O)cc(CSc3nc4ccccc4[nH]3)nc2s1 | inactive
O=C(N/N=C/c1cccs1)c1ccco1 | inactive
OCC1CCCCN1CC(O)COC(c1ccc(F)cc1)c1ccc(F)cc1 (stereo not given) | inactive
CCOc1cc(C)c(S(=O)(=O)N2CCCCC2)cc1C | inactive
Cc1ccc(S(=O)(=O)NC(=O)Nc2nccs2)cc1 | inactive
O=C1N[C@@H](Cc2c[nH]c3ccccc23)C(=O)N[C@H]1Cc1ccccc1 | inactive
CCOc1ncccc1C(=O)NCc1ccccc1Cl | inactive
CC1CC(=O)Nc2ccccc2N1C(=O)Cn1cnc2ccc(Br)cc2c1=O (stereo not given) | inactive
O=C(O)CC1(CC(=O)NCc2ccc(Cl)cc2)CCCCC1 | inactive
CCN(c1ccc(OC)cc1)S(=O)(=O)c1ccc2c(c1)NC(=O)CS2 | inactive
Cc1nc(SCc2nc3ccccc3[nH]2)c2oc3cc([N+](=O)[O-])ccc3c2n1 | inactive
C=CC(=O)N1C/C(=C/c2ccccc2)C(=O)/C(=C\c2ccccc2)C1 | 13.1 µM (active)
CN(Cc1ccc(C(C)(C)C)cc1)C(=O)Cc1ccc(S(=O)(=O)N2CCOCC2)s1 | inactive
Fc1ccc(NC(=S)N2CCCC(c3ccccc3)=N2)cc1 | inactive
CSc1ccc(CNCCCN(C)C)cc1 | inactive
CCCCCOC(=O)C1=C(C)NC(=O)NC1c1ccccc1 (stereo not given) | inactive

SMILES | Potency
CCCCCN(C(=O)CCC(=O)OCCOc1cccc(Cl)c1)c1c(N)n(CCCC)c(=O)[nH]c1=O | inactive
COc1ccc(OC)c(NC(=O)C2CCCN2C(=O)C2CCC(C)CC2)c1 (stereo not given) | inactive
Cc1cccc(N2CCN(Cc3ccc(Br)o3)CC2)c1C | inactive
Cc1ccc2nc(-c3ccncc3)cc(C(=O)NCCc3ccc(F)cc3)c2c1 | inactive
COCc1cc(C)nc2sc(C(=O)Nc3nccs3)c(N)c12 | inactive
Cc1ccc(/C=C/C(=O)O)cc1S(=O)(=O)N1CCc2ccccc21 | inactive
Cc1c(NC(=S)Nc2ccc(Cl)cc2)c(=O)n(-c2ccccc2)n1C | inactive
CS(=O)(=O)c1ccc(Cl)c(NC(=O)COC(=O)CNC(=O)c2cccs2)c1 | inactive
COc1cccc(C(=O)NCc2ccc3[nH]c(C)cc3c2)c1 | inactive
Cc1ccc(-n2cccc2C(=O)NS(=O)(=O)c2ccc(C)cc2)cc1 | inactive
C[C@@H]1O[C@@H](O[C@@H]2C(=O)c3c(O)cc(O)cc3O[C@H]2c2ccc(O)c(O)c2)[C@H](O)[C@H](O)[C@H]1O | inactive
O=C(NCCCn1cccn1)C1CCC(=O)N(Cc2ccccc2F)C1 (stereo not given) | inactive
CCOC(=O)c1c(NC(=O)COc2ccccc2C#N)sc2c1CC(C)(C)NC2(C)C | inactive
COc1cc(C2NC(=O)NC(C)=C2C(=O)OCC2CCCCC2)ccc1O (stereo not given) | inactive
O=C(NNC(=O)c1cccnc1)c1ccncc1 | inactive
O=C(COc1cccc2ccccc12)NNC(=O)c1cnccn1 | inactive
CC1CN(C(=O)CCC(=O)NCc2ccccc2)c2ccccc2S1 (stereo not given) | inactive
Cc1cccc(C(=O)Nc2cc(=O)n(C)c(=O)n2C)c1 | inactive
CC(C(=O)Nc1nccs1)c1ccc([N+](=O)[O-])cc1 (stereo not given) | inactive
C[C@@H](CSc1ccccc1)CN1CC[C@H](O)CCC1=O | inactive
